Assay outcomes (PubChem)
MITF inh: human MITF inhibition, primary screen; O75030; AlphaScreen MITF homodimerization, bead proximity signal; inhibition, % at 2.6 µM; 650,000 compounds, 0.91% hits; in the data active means inhibition above about 50%
GPR151 ag: activators of human GPR151; Q8TDV0; PathHunter beta-arrestin GPR151 cells, luminescence; activation, % at 11.2 µM; 650,000 compounds, 1% hits; AID 1508602; in the data active means activation above about 4.9%
TEAD-YAP inh: TEAD-YAP interaction inhibition. HEK-TIYL cells, TEAD-Gal4/YAP UAS-luciferase luminescence. inhibition, % at 9.12 µM. 640,000 compounds, 1.4% hits. AID 1259422; in the data active means inhibition above about 32%
FBW7 act: activators of human E3 ligase FBW7. Q969H0. AlphaScreen FBW7–phospho-cyclin E peptide binding, activator screen. normalized activity (activation), % at 26.1 µM. 650,000 compounds, 0.13% hits. AID 1259310; in the data active means normalized activity above about 1.9%;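 further: purified mutant Fbw7 with reduced substrate affinity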
GPR151 conf act: confirmation of human GPR151 activators. shares compounds with GPR151 ag. GPR151 PathHunter beta-arrestin cells, luminescence, 90 min; % of EA-reagent control over plate median. activation, % at 11.2 µM. 6,700 tested, under 10 active. AID 1508609;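 active means mean percent activation across replicates above the confirmation screen cutoff of 4.91%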
GPR119 ag: counter-screen for GPR151 activators: effect on human GPR119. shares compounds with GPR151 ag. GPR119 PathHunter beta-arrestin cells, luminescence, 90 min; 0 = compound-well median, 100 = enzyme-acceptor control. activation, % at 11.2 µM. 6,700 compounds, 0.3% hits;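 active means mean percent activation in the counterscreen above 29.09%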;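 further: counterscreen on off-target GPR119 to flag nonselective hits from the GPR151 activator screen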
Target sequence (Q8TDV5 whole entry, looked up): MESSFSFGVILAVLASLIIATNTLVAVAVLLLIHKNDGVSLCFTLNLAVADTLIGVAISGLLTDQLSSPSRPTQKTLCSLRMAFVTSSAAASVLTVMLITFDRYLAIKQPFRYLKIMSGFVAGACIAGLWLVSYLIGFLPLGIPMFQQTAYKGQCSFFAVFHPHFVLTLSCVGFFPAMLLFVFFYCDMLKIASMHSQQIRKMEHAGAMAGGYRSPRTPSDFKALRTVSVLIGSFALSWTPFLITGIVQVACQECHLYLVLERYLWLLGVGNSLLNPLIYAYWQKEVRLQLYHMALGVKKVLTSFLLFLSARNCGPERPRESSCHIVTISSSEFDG
A number is an active result. A selection: hits, their analogues and other compounds. The true share with any hit is near 3.4%.

What do the screens show for `COc1ccc(NC(=O)c2snc3c(=O)[nH]cnc23)cc1OC`?
MITF inh: inactive; GPR151 ag: inactive; TEAD-YAP inh: inactive; FBW7 act: inactive

How did Cn1c(SCC(=O)NCCc2ccccc2)nnc1-c1ccncc1 do in these assays?
MITF inh: inactive; GPR151 ag: 6.1; TEAD-YAP inh: inactive; FBW7 act: inactive; GPR151 conf act: inactive; GPR119 ag: inactive

Results for CCOc1ccc(-n2c(CNC(=O)c3cccs3)nnc2SCC(=O)N2N=C(c3cccs3)CC2c2ccc(OC)cc2)cc1 (centres undefined) ?
MITF inh: inactive; GPR151 ag: inactive; TEAD-YAP inh: inactive; FBW7 act: inactive

How did CCCN(CCC)CCCn1cnc2c([nH]c3ccc(OC)cc32)c1=O do in these assays?
MITF inh: inactive; GPR151 ag: 5.1; TEAD-YAP inh: inactive; FBW7 act: inactive; GPR151 conf act: inactive; GPR119 ag: inactive

Results for O=C(C1CC1)N1CCc2ccccc21 ?
MITF inh: inactive; GPR151 ag: inactive; TEAD-YAP inh: inactive; FBW7 act: inactive

What do the screens show for `CCC(=O)NC(c1cccs1)c1ccc2ccccc2c1O` (centres undefined)?
MITF inh: inactive; GPR151 ag: inactive; TEAD-YAP inh: inactive; FBW7 act: inactive

Results for CSc1cccc(NC(=S)NN)c1 ?
MITF inh: inactive; GPR151 ag: inactive; TEAD-YAP inh: inactive; FBW7 act: inactive

What do the screens show for `COc1ccc(-c2cc(C(=O)NCC(C)C)no2)cc1OC`?
MITF inh: inactive; GPR151 ag: inactive; TEAD-YAP inh: inactive; FBW7 act: inactive

What do the screens show for `O=C(/C=C/c1ccccc1)N1CCC2(CC1)CC2C(=O)N1CCN(c2ccccn2)CC1` (centres undefined)?
MITF inh: inactive; GPR151 ag: inactive; TEAD-YAP inh: inactive; FBW7 act: inactive

How did NC(=O)C1CCN(c2csc3ccccc3c2=O)CC1 do in these assays?
MITF inh: inactive; GPR151 ag: inactive; TEAD-YAP inh: inactive; FBW7 act: inactive

Results for Cc1ccc(NC(=O)CCc2nnc3ccc(N4CCC(C(N)=O)CC4)nn23)cc1 ?
MITF inh: inactive; GPR151 ag: inactive; TEAD-YAP inh: inactive; FBW7 act: inactive

How did O=C(CSc1nccn1Cc1ccc(F)cc1)Nc1nccs1 do in these assays?
MITF inh: inactive; GPR151 ag: 7.0; TEAD-YAP inh: inactive; FBW7 act: inactive; GPR151 conf act: inactive; GPR119 ag: inactive

How did O=C(Cc1c(F)c(F)c(F)c(F)c1F)Nc1nncs1 do in these assays?
MITF inh: inactive; GPR151 ag: inactive; TEAD-YAP inh: inactive; FBW7 act: inactive

Results for CC(C)Oc1ccc(C(=O)NC(=S)N2CCOCC2)cc1 ?
MITF inh: inactive; GPR151 ag: 13; TEAD-YAP inh: inactive; FBW7 act: inactive; GPR151 conf act: inactive; GPR119 ag: inactive

Results for CCOc1ccc(-n2nc(C(=O)Nc3ccc(OC)c(OC)c3)c3ccccc3c2=O)cc1 ?
MITF inh: inactive; GPR151 ag: 5.6; TEAD-YAP inh: inactive; FBW7 act: inactive; GPR151 conf act: inactive; GPR119 ag: inactive

Results for c1cncc(CNc2nc(NCc3cccnc3)c3ncn(-c4ccsc4)c3n2)c1 ?
MITF inh: inactive; GPR151 ag: inactive; TEAD-YAP inh: inactive; FBW7 act: inactive

Results for CC(=O)Nc1ccc(NC2OC(C)C(O)C(O)C2O)cc1 (centres undefined) ?
MITF inh: inactive; GPR151 ag: inactive; TEAD-YAP inh: inactive; FBW7 act: inactive

Results for COc1cccc(C2=Nn3c(nnc3-c3ccccc3O)SC2)c1 ?
MITF inh: inactive; GPR151 ag: inactive; TEAD-YAP inh: inactive; FBW7 act: inactive

How did Cc1ccccc1OCC(=O)Nc1nc(-c2ccccc2)cs1 do in these assays?
MITF inh: inactive; GPR151 ag: inactive; TEAD-YAP inh: inactive; FBW7 act: inactive

How did Cc1cc(C)n(-c2cc(NCCNC(=O)Nc3cccc(F)c3C)ncn2)n1 do in these assays?
MITF inh: inactive; GPR151 ag: inactive; TEAD-YAP inh: inactive; FBW7 act: inactive

How did COc1ccccc1C(NC(=O)c1cc(OC)c(OC)c(OC)c1)c1cc(Cl)c2cccnc2c1O (centres undefined) do in these assays?
MITF inh: inactive; GPR151 ag: inactive; TEAD-YAP inh: inactive; FBW7 act: inactive

How did CN(Cc1c(C(=O)N2CCCC2)nc2sccn12)CC(O)c1ccccc1 (centres undefined) do in these assays?
MITF inh: inactive; GPR151 ag: 5.8; TEAD-YAP inh: inactive; FBW7 act: inactive; GPR151 conf act: inactive; GPR119 ag: inactive

How did COc1ccc(NC(=O)CCCCCn2c(SCc3ccccc3F)nc3ccsc3c2=O)cc1 do in these assays?
MITF inh: inactive; GPR151 ag: inactive; TEAD-YAP inh: inactive; FBW7 act: inactive

What do the screens show for `COc1cccc2cc(C(=O)/C=C/c3cccc(F)c3)c(=O)oc12`?
MITF inh: inactive; GPR151 ag: 5.4; TEAD-YAP inh: inactive; FBW7 act: inactive; GPR151 conf act: inactive; GPR119 ag: inactive

What do the screens show for `O=C(COc1ccccc1Cl)NC1CCCCCC1`?
MITF inh: inactive; GPR151 ag: 4.9; TEAD-YAP inh: inactive; FBW7 act: inactive; GPR151 conf act: inactive; GPR119 ag: inactive

What do the screens show for `Cc1cccc(NC(=O)c2cc3ccccc3oc2=O)c1`?
MITF inh: inactive; GPR151 ag: inactive; TEAD-YAP inh: inactive; FBW7 act: inactive

Results for COc1cc(NC(=O)c2ccccc2Cl)ccc1NC(=O)C(C)C ?
MITF inh: inactive; GPR151 ag: 10.2; TEAD-YAP inh: inactive; FBW7 act: inactive; GPR151 conf act: inactive; GPR119 ag: inactive

Results for Cc1ccc(C2CC(c3cccs3)=NN2C(=O)CSc2nnc(CNC(=O)c3cccc(F)c3)n2C)cc1 (centres undefined) ?
MITF inh: inactive; GPR151 ag: inactive; TEAD-YAP inh: inactive; FBW7 act: inactive

How did Cc1ccc(OCC(=O)Nc2cc(C)on2)c(C)c1 do in these assays?
MITF inh: inactive; GPR151 ag: inactive; TEAD-YAP inh: inactive; FBW7 act: inactive

Results for Cc1ccc(-c2nc3cc(NC(=O)c4cc(Br)ccc4Cl)ccc3o2)cc1Br ?
MITF inh: inactive; GPR151 ag: 6.1; TEAD-YAP inh: inactive; FBW7 act: inactive; GPR151 conf act: inactive; GPR119 ag: inactive

What do the screens show for `COC(=O)c1cc(OC)c(OC)cc1NC(=O)c1ccccc1C`?
MITF inh: inactive; GPR151 ag: 9.7; TEAD-YAP inh: inactive; FBW7 act: inactive; GPR151 conf act: inactive; GPR119 ag: inactive

Results for Cc1cc(NCc2ccccc2)nc(NCCN2CCOCC2)n1 ?
MITF inh: inactive; GPR151 ag: 6.0; TEAD-YAP inh: inactive; FBW7 act: inactive; GPR151 conf act: inactive; GPR119 ag: inactive
